According to PubChem BioAssay AID652054 (National Center for Advancing Translational Sciences (NCATS), 2013):
About 9,100 (2.5%) of roughly 360,000 compounds were called active. Not shown: some 4% with an inconclusive outcome. The sample holds actives, similar compounds and a random draw of the others, so the mix is not that of the screen. Rule as the data show it: active = max response below about -50%; inconclusive = no clear call, values can overlap the other calls; inactive = above that.

biological target: D(3) dopamine receptor (Homo sapiens) (UniProt P35462); experiment: qHTS of D3 Dopamine Receptor Antagonist: qHTS; details: D3R cells, DiscoveRx beta-arrestin luminescence, antagonist mode; hits give low values
Sequence (P35462 whole entry, looked up): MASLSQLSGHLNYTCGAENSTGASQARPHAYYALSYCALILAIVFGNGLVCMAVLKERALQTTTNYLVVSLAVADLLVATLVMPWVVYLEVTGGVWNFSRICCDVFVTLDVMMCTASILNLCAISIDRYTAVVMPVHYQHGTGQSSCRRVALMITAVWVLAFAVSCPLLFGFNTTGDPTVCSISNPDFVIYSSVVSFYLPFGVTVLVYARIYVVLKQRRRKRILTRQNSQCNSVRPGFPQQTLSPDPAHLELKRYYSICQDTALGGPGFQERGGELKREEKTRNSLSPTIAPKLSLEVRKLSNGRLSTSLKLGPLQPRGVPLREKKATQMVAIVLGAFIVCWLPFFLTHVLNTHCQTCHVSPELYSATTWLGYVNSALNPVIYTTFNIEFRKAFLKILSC
In short: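 Cells expressing the human receptor were seeded at 1500 cells/well, incubated overnight at 37 degrees C in 5% CO2, then exposed to library compounds with dopamine controls for 90 minutes at 37 degrees C before luminescent detection.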
% is scaled to controls: 0 for no effect and ±100 for the full control effect.

| SMILES | max response, negative = inhibition |
| --- | --- |
| CCOc1ccc(CCN2C(=O)C(=O)N([C@@H](Cc3ccc(O)cc3)CN3CCC[C@H]3CN3C(=O)C(=O)NC[C@@H]3CC(C)C)C[C@@H]2Cc2ccccc2)cc1 | -23.4% (inactive) |
| COc1ccc(-c2csc(Nc3cccc(C)n3)n2)cc1OC | 42.5% (inactive) |
| CCCN1CC=C2C(C#N)=C(N)C(C#N)(C#N)C(c3cc(OC)ccc3OC)C2C1 (stereo not given) | -67.2% (active) |
| C[C@H]1CN([C@@H](C)CO)C(=O)CCCn2nncc2CO[C@@H]1CN(C)Cc1ccc(Oc2ccccc2)cc1 | -10.5% (inactive) |
| O=C(NCC(F)(F)F)c1ccc(S(=O)(=O)NCCc2ccc3c(c2)OCCO3)cc1 | 18.6% (inactive) |
| CN(C)CC/C=C1\c2ccccc2CSc2ccccc21 | -54.4% (active) |
| COc1cc(/C=N/n2c(C)n[nH]c2=S)ccc1OCc1ccccc1 | 4.09% (inactive) |
| Clc1cccc(Cc2c(-c3cccc(Cl)c3)nc3ccc(Cl)cn23)c1 | 33.1% (inactive) |
| CCOc1ccccc1C(=O)NC1CC2CCCC(C1)N2Cc1ccccc1 (stereo not given) | -77.3% (active) |
| Cc1cccn2c(=O)c3cc(C(=O)NC4CCCCC4)sc3nc12 | -12.3% (inactive) |
| O=S1(=O)CC(N2CCN(CCO)CC2)CN1C1CCCC1 (stereo not given) | 8.42% (inactive) |
| Oc1ccc(Br)cc1/C=N/Nc1ccccn1 | -57.7% (active) |
| O=S1(=O)CC(N2CCSCC2)CN1Cc1cn(Cc2cccc(Cl)c2)nn1 (stereo not given) | 26.4% (inactive) |
| CCOC(=O)C(=Cc1ccccc1OC)C(=O)OCC | -20.5% (inactive) |
| O=C(N[C@H]1CC[C@H](CC(=O)N2CCCCC2)O[C@@H]1CO)c1cccc(F)c1 | 1.98% (inactive) |
| CCCc1ccc(OCC(O)CN2CCN(CCO)CC2)cc1 (stereo not given) | 6.19% (inactive) |
| CC(=O)N1CCN(Cc2cc(=O)oc3cc(C)ccc23)CC1 | 10.4% (inactive) |
| CC(=O)N/C(=C\c1ccc(F)cc1)C(=O)NC(Cc1ccccc1)C(=O)O (stereo not given) | 3.22% (inactive) |
| O=C(CN1CCC(O)(c2ccccc2)CC1)Nc1ccc2c(c1)OCCO2 | -57.9% (active) |
| O=C(CNC(=O)N1CC(=O)Nc2ccccc21)Nc1ccc(Br)cc1F | 0% (inactive) |

| SMILES | max response, negative = inhibition |
| --- | --- |
| O=C1NC[C@H](CCCCN2C[C@H](Cc3ccc(O)cc3)N(CCc3ccccc3)C(=O)C2=O)N(CCc2ccccc2)C1=O | 4.98% (inactive) |
| O=C(CCc1ccc(O)cc1)NN=Cc1cc(Br)ccc1O | -3.37% (inactive) |
| Cc1cccc(C)c1Cn1c(C)c(C(=O)NCc2cccc(Cl)c2)sc1=O | -105% (active) |
| NC(CSC(c1ccccc1)(c1ccccc1)c1ccc(-c2ccccc2)cc1)C(=O)O (stereo not given) | 6.39% (inactive) |
| CCCCN(CC)CCNC(=O)c1[nH]c(C)c(C(C)=O)c1C | -58.3% (active) |
| CCN(CC)CCNC(=O)c1ccc(NS(=O)(=O)c2ccc3c(c2)OCCO3)cc1 | 2.66% (inactive) |
| CN(CC(=O)NC1CCN(Cc2ccccc2)CC1)S(=O)(=O)c1ccc(Cl)s1 | -58.6% (active) |
| Cc1ccc(F)c(S(=O)(=O)NC(=O)C2(C)CCN2C(=O)c2ccco2)c1 (stereo not given) | 0% (inactive) |
| COc1ccc(-c2ccc(Nc3ccc(S(=O)(=O)N4CCCC4)cc3)nn2)cc1OC | 39.5% (inactive) |
| OC[C@@H]1CN(Cc2ccncc2)C[C@H](n2cnc3c(N4CCN(c5ccccc5)CC4)ncnc32)O1 | 3.87% (inactive) |
| COCCNc1nc(Nc2ccccc2Cl)c2sc(-c3ccccc3)cc2n1 | 14.1% (inactive) |
| Cc1c(-c2ccccc2)n[nH]c1C(=O)N=Nc1c(O)[nH]c2ccccc12 | 32.7% (inactive) |
| CC1(C(=O)NS(=O)(=O)c2ccccc2)CCN1C(=O)C/C=C/c1ccccc1 (stereo not given) | -9.32% (inactive) |
| N=C(N)SCc1cccc2ccccc12 | -51.3% (active) |
| N#Cc1ccsc1NC(=O)CN1CCCCC1 | -12% (inactive) |
| O=C(NN=Cc1ccc2c(c1)CCC2)c1ccccc1O | 10.4% (inactive) |
| CC(=O)c1c(C)[nH]c(C(=O)NCCCN2CCCC2)c1C | 11.6% (inactive) |
| O=S(=O)(Nc1ccccc1Cl)c1cccc2nsnc12 | -8.87% (inactive) |
| COc1ccc(/C=N/NC(=O)Nc2ccc3nsnc3c2)c(OC)c1 | -16.9% (inactive) |
| Cc1nnc(SC(C)C(=O)c2c[nH]c3ccccc23)n1C1CC1 (stereo not given) | 20.8% (inactive) |

| SMILES | max response, negative = inhibition |
| --- | --- |
| CCOC(=O)N1CCN(Cc2nc(Cc3cccc(C(F)(F)F)c3)no2)CC1 | -50.2% (active) |
| Cc1cc(Nc2ccc(C)c(C)c2)n2ncnc2n1 | -15.7% (inactive) |
| NC(Cc1ccccc1)c1csc(Nc2cc(Oc3ccccc3)ncn2)n1 (stereo not given) | 9.45% (inactive) |
| CC(OC(=O)c1cccc(S(=O)(=O)N2CCOCC2)c1)C(=O)NCC1CCCCC1 (stereo not given) | -12.6% (inactive) |
| CCOc1ccc(NS(=O)(=O)c2ccc(C(=O)NCC3CCCO3)cc2)cc1 (stereo not given) | -69.2% (active) |
| Clc1cccc(-c2nc3nc4ccccc4nc3n2Cc2ccco2)c1 | -72.7% (active) |
| Cc1cc2nc(-c3ccc(Cl)cc3)c(Cc3cccc(F)c3)n2c(C)c1Br | 0% (inactive) |
| CC(C)(O)C#Cc1ccc(CNC[C@H]2O[C@@H](n3cnc4c(=O)[nH]c(N)nc43)[C@H](O)[C@@H]2O)s1 | 14.7% (inactive) |
| CC(=O)N1CCN(CC(c2ccccc2)c2ccccc2)CC1 | 18.7% (inactive) |
| Cc1cc2nc(-c3ccc(F)cc3)c(Cc3ccsc3)n2c(C)c1Br | 28.2% (inactive) |
| CC1CCCN(CC(O)COCc2ccccc2)C1 (stereo not given) | -0.0789% (inactive) |
| c1ccc(-n2nnnc2NC2CCCCCC2)cc1 | -9.29% (inactive) |
| OC[C@@H]1CN(Cc2ccc(-c3ccccc3)cc2)C[C@H](n2cnc3c(NC4CCCC4)ncnc32)O1 | 36% (inactive) |
| CC1(C(=O)NCc2cccc3ccccc23)CCN1Cc1ccc(-c2ccccc2)o1 (stereo not given) | 34.9% (inactive) |
| CCC1CCCCN1C(=S)NC(=O)c1ccco1 (stereo not given) | -122% (active) |
| O=C(NCc1ccc(F)cc1)c1cc(C2CCCCN2C(=O)c2cccs2)on1 (stereo not given) | 12.8% (inactive) |
| O=[N+]([O-])c1ccc(C(S(=O)(=O)Cc2ccccc2)S(=O)(=O)Cc2ccccc2)cc1 | -9.27% (inactive) |
| COc1cccc(OCC(=O)NNC(=O)c2cnccn2)c1 | -0.611% (inactive) |
| O=NN(CCCl)C(=O)NCCc1cccc[n+]1[O-] | -1.68% (inactive) |
| CC(=O)Nc1cccc(-c2cc(NC(C)=O)c3ncc(-c4ccccc4)n3c2)c1 | 10.2% (inactive) |
